A number with no mark means an inactive call. Calls of active or inactive are those of the source. No rule for the calls is given here.
Experiments:
[1] = biological target: L-lactate dehydrogenase (Plasmodium falciparum (isolate CDC / Honduras)) (UniProt Q27743); test: PfLDH activity inhibition – cell lysate, 3D7 strain, counter-screen for P. falciparum growth inhibition project (AID 2304);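 also: 0% = vehicle and 100% = reference inhibitor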; conditions: P. falciparum 3D7 crude extract, LDH APAD/NBT absorbance; at 2 µM; stronger effect = higher value
[2] = inhibition of 3D7 malaria parasite growth – strain 3D7 (AID 2306);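 also: 0% = DMSO wells and 100% = chloroquine plus artemisinin control wells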; conditions: P. falciparum 3D7 erythrocytic growth, LDH absorbance, 72 h; at 2 µM; stronger effect = higher value

Chain of L-lactate dehydrogenase (Plasmodium falciparum (isolate CDC / Honduras)) (Q27743 whole entry, looked up): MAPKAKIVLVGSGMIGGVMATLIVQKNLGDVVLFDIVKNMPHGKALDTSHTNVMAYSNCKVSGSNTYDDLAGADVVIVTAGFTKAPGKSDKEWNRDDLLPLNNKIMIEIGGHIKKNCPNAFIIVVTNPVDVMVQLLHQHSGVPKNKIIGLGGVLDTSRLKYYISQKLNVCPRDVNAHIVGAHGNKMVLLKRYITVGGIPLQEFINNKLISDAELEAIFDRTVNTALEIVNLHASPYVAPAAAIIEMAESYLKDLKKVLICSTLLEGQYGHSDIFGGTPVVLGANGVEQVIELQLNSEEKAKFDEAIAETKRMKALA

**Q.** Which inhibition [1] does the source give for COc1cc(Cc2cnc(N)nc2N)cc(OC)c1OC here?
**A.** 3%

**Q.** What about the growth inhibition [2] of the same compound?
**A.** 88% (active)
